# Laboratory results published in PMC5700166.
# Target: T1, GST-Ap-NF-kB RHD (Exaiptasia pallida (Aiptasia), UniProt A0A913YAJ5 2-422)
# T1 sequence: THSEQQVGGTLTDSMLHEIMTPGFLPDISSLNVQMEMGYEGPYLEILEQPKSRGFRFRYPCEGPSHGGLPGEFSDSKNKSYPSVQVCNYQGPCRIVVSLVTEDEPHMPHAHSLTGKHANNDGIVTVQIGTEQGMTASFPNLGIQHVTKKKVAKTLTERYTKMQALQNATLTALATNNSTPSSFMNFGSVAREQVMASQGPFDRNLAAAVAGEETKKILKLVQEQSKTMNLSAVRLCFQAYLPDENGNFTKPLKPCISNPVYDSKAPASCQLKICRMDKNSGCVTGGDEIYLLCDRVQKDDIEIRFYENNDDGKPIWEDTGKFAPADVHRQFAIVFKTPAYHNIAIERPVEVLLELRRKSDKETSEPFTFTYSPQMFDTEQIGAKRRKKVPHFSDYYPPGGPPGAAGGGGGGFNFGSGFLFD
# Test: protein-binding microarray (PBM); PBM: ~300 nM protein, 6 mM HEPES pH 7.8, 80 mM KCl, 0.5 mM EDTA, 0.5 mM EGTA, 6% glycerol, 35 ng/ul poly-dIdC, 1% milk, 1 h, room temperature; Ap Aiptasia and Nv Nematostella (sea anemones) / Co Capsaspora / Aq Amphimedon (sponge) / Dm Drosophila / Hu human; RHD is the Rel homology domain; high values mean tight binding
# Details: dsDNA, one strand shown
row,Sequence,binding signal [z-score]
1,CCGATTAACATCAGGAAACACCCTGATGTTAATCGGGTCTTGATTCGCTTGACGCTGCTG,3.05
2,CCGATTAACATCAGGACTACCCCTGATGTTAATCGGGTCTTGATTCGCTTGACGCTGCTG,3.7
3,CCGATTAACATCAGGCTTTTCCCTGATGTTAATCGGGTCTTGATTCGCTTGACGCTGCTG,2.62
4,CCGATTAACATCAAAGAAGCCCCTGATGTTAATCGGGTCTTGATTCGCTTGACGCTGCTG,4.38
5,CCGATTAACATCATCCCCGTGTCTGATGTTAATCGGGTCTTGATTCGCTTGACGCTGCTG,2.75
6,CCGATTAACATCAGGGTGTTTTATGATGTTAATCGGGTCTTGATTCGCTTGACGCTGCTG,2.75
7,CCGATTAACATCAAACAATTCCCTGATGTTAATCGGGTCTTGATTCGCTTGACGCTGCTG,3.25
8,CCGATTAACATCAGGAACTACCCTGATGTTAATCGGGTCTTGATTCGCTTGACGCTGCTG,2.97
9,CCGATTAACATCAGGGGGTTAGATGATGTTAATCGGGTCTTGATTCGCTTGACGCTGCTG,3.78
10,CCGATTAACATCAGGGAACCCCATGATGTTAATCGGGTCTTGATTCGCTTGACGCTGCTG,3.95
11,CCGATTAACATCAAGTTTTCCCATGATGTTAATCGGGTCTTGATTCGCTTGACGCTGCTG,2.53
12,CCGATTAACATCAGGGAATCCTATGATGTTAATCGGGTCTTGATTCGCTTGACGCTGCTG,3.36
13,CCGATTAACATCAAGTACTTCCCTGATGTTAATCGGGTCTTGATTCGCTTGACGCTGCTG,2.1
14,CCGATTAACATCAAAAAGTTCCCTGATGTTAATCGGGTCTTGATTCGCTTGACGCTGCTG,4.61
15,CCGATTAACATCAGGGAATTATATGATGTTAATCGGGTCTTGATTCGCTTGACGCTGCTG,4.16
16,CCGATTAACATCACGTCCCCCCCTGATGTTAATCGGGTCTTGATTCGCTTGACGCTGCTG,6.32
17,CCGATTAACATCACATTCTCCCCTGATGTTAATCGGGTCTTGATTCGCTTGACGCTGCTG,4.7
18,CCGATTAACATCACGTGTTTCCCTGATGTTAATCGGGTCTTGATTCGCTTGACGCTGCTG,2.62
19,CCGATTAACATCAAGGGATTCCCTGATGTTAATCGGGTCTTGATTCGCTTGACGCTGCTG,6.28
20,CCGATTAACATCAGGGAGATACCTGATGTTAATCGGGTCTTGATTCGCTTGACGCTGCTG,4
21,CCGATTAACATCAAGCACCCCCTTGATGTTAATCGGGTCTTGATTCGCTTGACGCTGCTG,4.4
22,CCGATTAACATCAGATGTCCCCCTGATGTTAATCGGGTCTTGATTCGCTTGACGCTGCTG,6.05
23,CCGATTAACATCACACCCCCCCCTGATGTTAATCGGGTCTTGATTCGCTTGACGCTGCTG,4.42
24,CCGATTAACATCAGCGAATTCCCTGATGTTAATCGGGTCTTGATTCGCTTGACGCTGCTG,3.47
25,CCGATTAACATCACGGAATACCCTGATGTTAATCGGGTCTTGATTCGCTTGACGCTGCTG,3.79
26,CCGATTAACATCAAATGGGAATTTGATGTTAATCGGGTCTTGATTCGCTTGACGCTGCTG,1.19

# Target: T2, GST-Nv-NF-kB (Cys allele) (Nematostella vectensis, UniProt E5G601 2-411)
# T2 sequence: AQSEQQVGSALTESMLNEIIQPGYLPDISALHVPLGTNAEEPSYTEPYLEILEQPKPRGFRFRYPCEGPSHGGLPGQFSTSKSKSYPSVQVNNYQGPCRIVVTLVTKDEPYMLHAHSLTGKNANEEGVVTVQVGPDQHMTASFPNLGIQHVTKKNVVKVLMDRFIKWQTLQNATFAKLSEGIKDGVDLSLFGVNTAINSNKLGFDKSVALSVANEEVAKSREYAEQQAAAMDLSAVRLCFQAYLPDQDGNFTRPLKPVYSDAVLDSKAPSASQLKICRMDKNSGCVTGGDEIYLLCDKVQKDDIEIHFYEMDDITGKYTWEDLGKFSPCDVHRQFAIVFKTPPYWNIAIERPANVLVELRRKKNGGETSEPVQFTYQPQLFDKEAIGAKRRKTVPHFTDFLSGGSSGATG
# Test: as above
# Details: dsDNA, one strand shown
row,Sequence,binding signal [z-score]
1,CCGATTAACATCAGGCCGTCCCCTGATGTTAATCGGGTCTTGATTCGCTTGACGCTGCTG,4.47
2,CCGATTAACATCAAGGGAGTACCTGATGTTAATCGGGTCTTGATTCGCTTGACGCTGCTG,2.9
3,CCGATTAACATCAAAAATCCCGATGATGTTAATCGGGTCTTGATTCGCTTGACGCTGCTG,3.94
4,CCGATTAACATCAGGGAATGACCTGATGTTAATCGGGTCTTGATTCGCTTGACGCTGCTG,3.16
5,CCGATTAACATCAGGGGAGGTACTGATGTTAATCGGGTCTTGATTCGCTTGACGCTGCTG,3.43
6,CCGATTAACATCAAATAAATCCCTGATGTTAATCGGGTCTTGATTCGCTTGACGCTGCTG,4.02
7,CCGATTAACATCAAAATAATCCCTGATGTTAATCGGGTCTTGATTCGCTTGACGCTGCTG,4.62
8,CCGATTAACATCAGGGAAACCCATGATGTTAATCGGGTCTTGATTCGCTTGACGCTGCTG,4.19
9,CCGATTAACATCAGAATTCCCACTGATGTTAATCGGGTCTTGATTCGCTTGACGCTGCTG,4.12
10,CCGATTAACATCAGGATCTTCCCTGATGTTAATCGGGTCTTGATTCGCTTGACGCTGCTG,3.68
11,CCGATTAACATCAGGGGAGCCCCTGATGTTAATCGGGTCTTGATTCGCTTGACGCTGCTG,6.25
12,CCGATTAACATCACGTAAACCCCTGATGTTAATCGGGTCTTGATTCGCTTGACGCTGCTG,2.68
13,CCGATTAACATCAGGATTGCCCCTGATGTTAATCGGGTCTTGATTCGCTTGACGCTGCTG,4.26
14,CCGATTAACATCAGATTCTCCCCTGATGTTAATCGGGTCTTGATTCGCTTGACGCTGCTG,5.25
15,CCGATTAACATCAGGAAACACCCTGATGTTAATCGGGTCTTGATTCGCTTGACGCTGCTG,2.79
16,CCGATTAACATCAGGACTACCCCTGATGTTAATCGGGTCTTGATTCGCTTGACGCTGCTG,3.48
17,CCGATTAACATCAGGCTTTTCCCTGATGTTAATCGGGTCTTGATTCGCTTGACGCTGCTG,4.54
18,CCGATTAACATCAAAGAAGCCCCTGATGTTAATCGGGTCTTGATTCGCTTGACGCTGCTG,5.52
19,CCGATTAACATCATCCCCGTGTCTGATGTTAATCGGGTCTTGATTCGCTTGACGCTGCTG,3.34
20,CCGATTAACATCAGGGTGTTTTATGATGTTAATCGGGTCTTGATTCGCTTGACGCTGCTG,2.67

row,Sequence,binding signal [z-score]
1,CCGATTAACATCAAACAATTCCCTGATGTTAATCGGGTCTTGATTCGCTTGACGCTGCTG,5.26
2,CCGATTAACATCAGGAACTACCCTGATGTTAATCGGGTCTTGATTCGCTTGACGCTGCTG,2.75
3,CCGATTAACATCAGGGGGTTAGATGATGTTAATCGGGTCTTGATTCGCTTGACGCTGCTG,2.99
4,CCGATTAACATCAGGGAACCCCATGATGTTAATCGGGTCTTGATTCGCTTGACGCTGCTG,2.07
5,CCGATTAACATCAAGTTTTCCCATGATGTTAATCGGGTCTTGATTCGCTTGACGCTGCTG,3.86
6,CCGATTAACATCAGGGAATCCTATGATGTTAATCGGGTCTTGATTCGCTTGACGCTGCTG,4.16
7,CCGATTAACATCAAGTACTTCCCTGATGTTAATCGGGTCTTGATTCGCTTGACGCTGCTG,2.22
8,CCGATTAACATCAAAAAGTTCCCTGATGTTAATCGGGTCTTGATTCGCTTGACGCTGCTG,5.3
9,CCGATTAACATCAGGGAATTATATGATGTTAATCGGGTCTTGATTCGCTTGACGCTGCTG,6.68
10,CCGATTAACATCACGTCCCCCCCTGATGTTAATCGGGTCTTGATTCGCTTGACGCTGCTG,4.27
11,CCGATTAACATCACATTCTCCCCTGATGTTAATCGGGTCTTGATTCGCTTGACGCTGCTG,4.44
12,CCGATTAACATCACGTGTTTCCCTGATGTTAATCGGGTCTTGATTCGCTTGACGCTGCTG,2.76
13,CCGATTAACATCAAGGGATTCCCTGATGTTAATCGGGTCTTGATTCGCTTGACGCTGCTG,5.98
14,CCGATTAACATCAGGGAGATACCTGATGTTAATCGGGTCTTGATTCGCTTGACGCTGCTG,4.81
15,CCGATTAACATCAAGCACCCCCTTGATGTTAATCGGGTCTTGATTCGCTTGACGCTGCTG,3.21
16,CCGATTAACATCAGATGTCCCCCTGATGTTAATCGGGTCTTGATTCGCTTGACGCTGCTG,5.16
17,CCGATTAACATCACACCCCCCCCTGATGTTAATCGGGTCTTGATTCGCTTGACGCTGCTG,3.24
18,CCGATTAACATCAGCGAATTCCCTGATGTTAATCGGGTCTTGATTCGCTTGACGCTGCTG,4.45
19,CCGATTAACATCACGGAATACCCTGATGTTAATCGGGTCTTGATTCGCTTGACGCTGCTG,4.14
20,CCGATTAACATCAAATGGGAATTTGATGTTAATCGGGTCTTGATTCGCTTGACGCTGCTG,4.5
